Screening results (PubChem)
Shown are actives, neighbours in structure and some others; about 8% of the full set was active somewhere.
PostGolgi yeast: phenotypic screen on post-Golgi transport, primary screen. hit rate 0.9% among 98,000. post-Golgi transport phenotypic cell assay. inhibition, % at 10 µM;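 further: yeast cells grown in 1536-well plates; yeast grown about 18 h at 30C before absorbance read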
PostGolgi ctrl: growth inhibition of yeast control strain, primary screen, counter-screen for post-Golgi transport modulator project. inhibition, % at 10 µM. efflux-deficient yeast background strain, growth absorbance A615, 16 h. hit rate 5% among 98,000
PTK2B oligo ant: antagonists of Pyk2 self-association, primary screen, Q293 cells, FERM NanoBiT luminescence, HTS; hits give low values; z-score (the deposit names both 25 µM and 10 µM); hit rate 0.83% among 99,000; AID 1347419, 2020;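 active means Z-score of -3 or lower, scaled per plate to the spread of control and sample wells; inactive means z-score above -3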;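 further: negative z-score means lost luminescence so less FERM oligomerization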
Cav3 T inh: Cav3.2 calcium influx blockers – cell-based, Fluo-4 calcium fluorescence, FDSS, MLSMR library, primary screen; Voltage-dependent T-type calcium channel subunit alpha-1H (Homo sapiens), O95180; Cav3.2-expressing cells; hits give low values; B-score at 10 µM; hit rate 4% among 100,000;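 active means single-dose well whose peak fluorescence ratio is a statistical outlier from its plate by either plate-standardised score or position-corrected B-score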
* hit, by the source's call; . = no result shown. Unless noted, no stated cut-off is given here; in the data, active means inhibition above about 30%; inactive means the rest.

SMILES	PostGolgi yeast	PostGolgi ctrl	PTK2B oligo ant	Cav3 T inh
COC(=O)C1=C(N)Oc2cc(N(C)C)ccc2C1c1ccccc1OC (stereo not given)	-11	0	-0.8	-7*
O=C(Nc1cccc(F)c1)N(Cc1ccc(Cl)cc1)CC(O)C(F)(F)F (stereo not given)	13	58*	-0.37	-7.2*
CCN(CC)S(=O)(=O)c1cc([N+](=O)[O-])ccc1NNC(=O)Nc1ccc(F)cc1	21	1	-0.7	-1.8
Cc1ccc(C)c(Cn2c(CN(C)Cc3ccccc3)nc3c2c(=O)n(C)c(=O)n3C)c1	3	45*	.	-5.2
Cc1c(C(=O)N2CCCc3ccccc32)oc2ccc(S(=O)(=O)N3CCOCC3)cc12	3	14	-1.9	-1.6
C#CCNC(=O)C1=C[C@@H](c2ccc3c(c2)OCO3)C[C@@H](OCc2ccc(CO)cc2)O1	.	.	.	0.28
C#CCn1c(=NC(=O)c2ccc(Br)s2)sc2cccc(OC)c21	7	7	.	0.41
CCNc1nc(NC(C)C)nc(N(C#N)CCOc2ccccc2)n1	-13	16	-2.1	-5*
COC(=O)c1cc(NCc2ccc3c(c2)OCO3)ccc1N1CCOCC1	-8	7	-0.85	-0.55
COc1ccc([C@@H]2C[C@H](c3ccccc3)Oc3cc(C)cc(C)c32)cc1	.	.	.	-0.65
O=C(NC1CCCCC1)c1nc2c(nnn2Cc2ccccc2Cl)c(=O)[nH]1	-2	19	-0.42	-5.3*
O=C(O)c1cc(-c2ccc(Cl)cc2)n[nH]1	12	-4	1.7	0.51
Cc1cc(C(=O)NCCCN2CCCC2=O)no1	7	6	-0.14	0.66
COc1cc(C2c3c(oc4ccccc4c3=O)C(=O)N2Cc2ccco2)ccc1O (stereo not given)	-2	7	-0.64	1.4
CCOC(=O)c1c(NC(=O)CSc2nnc(CNc3ccc(OC)cc3)n2C)sc(C)c1C	0	24	0.43	-6.6*
CC(C)C(C(=O)Nc1sc2c(c1C#N)CCCCC2)N1C(=O)c2ccccc2C1=O (stereo not given)	0	-2	-1.7	-8.7*
CNc1nc(Nc2ccc(C(C)=O)cc2)nc(OC(C(F)(F)F)C(F)(F)F)n1	7	30*	-3.2*	-0.61
COc1ccc(-c2csc(NC(C)c3nc4cc(C(F)(F)F)ccc4n3CCOCCO)n2)cc1 (stereo not given)	.	.	.	-1.3
COc1ccccc1C(=O)Oc1ccc(C(C)C)cc1	0	39*	0.76	-1.2
Cc1ccc(-n2c(C)cc(C(=O)OCC(=O)N(CC(C)C)C3CCS(=O)(=O)C3)c2C)cc1 (stereo not given)	0	-7	-0.03	-8.2*
COc1ccc(Br)cc1C1N2CC3(C)CN1CC(C)(C2)C3=O (stereo not given)	3	39*	1.6	0.66
O=C(C1CCC(CNS(=O)(=O)c2cccc3nsnc23)CC1)N1CC=C(c2ccccc2)CC1 (stereo not given)	5	10	.	-7.9*
CCOc1cc(/C=N/NC(=O)CNc2cccc(C)c2)ccc1OC(=O)c1ccccc1	1	7	-1.1	-3.9*
Cc1cc(NC(=O)c2cccc(COc3ccc(Br)cc3)c2)no1	12	-4	.	-0.75
O=C(COc1ccc(S(=O)(=O)N2CCOCC2)cc1)Nc1ccc(Cl)c(C(F)(F)F)c1	-6	11	-0.38	-5.5*
SMILES	PostGolgi yeast	PostGolgi ctrl	PTK2B oligo ant	Cav3 T inh
O=C(CCCc1cccs1)Nc1nc2c(s1)CCCC2	-4	9	-0.03	-7.6*
O=C(NCCN1CCOCC1)C1CCC(CNS(=O)(=O)c2ccc(Cl)cc2)CC1 (stereo not given)	18	-3	-0.89	0.71
CCOC(=O)c1c(N)sc(C(O)(C(F)(F)F)C(F)(F)F)c1-c1ccc(F)cc1	2	16	-0.96	-4.9*
Fc1ccc(C(c2ccc(F)cc2)N2CCN(C/C=C/c3ccccc3)CC2)cc1	.	.	.	-4.5*
O=c1[nH]c(NCCO)nc2c1C1(CCCC1)Cc1ccccc1-2	-1	15	-0.76	-4.1*
O=S(=O)(c1ccc(F)cc1)n1ccc(-c2cccc(OCc3ccc(Cl)cc3Cl)c2)n1	0	8	2.9	-2.7
COc1ccc(OC)c(S(=O)(=O)Nc2cccnc2)c1	6	-3	0.19	0.34
CCn1cc(C(=O)NC2CCc3ccccc32)c(=O)c2ccc(C)nc21 (stereo not given)	-1	28	.	-0.61
CCC(Sc1nc2sc(C(=O)OC)c(C)c2c(=O)n1N)C(=O)NCC1CCCO1 (stereo not given)	8	3	1.1	-0.1
Clc1ccc(-c2cnc(Oc3ccccc3)nc2)cc1	33*	-8	-0.43	0.098
O=C(CC12CC3CC(CC(C3)C1)C2)NCCN1CCOCC1	4	2	1.4	0.25
COc1ccc(OC)c(NC(=O)c2nnn(Cc3ccc(Br)cc3F)c2N)c1	-13	31*	.	-0.74
CSc1nc2ccc(NC(=O)CSc3nnc(N)s3)cc2s1	-3	6	0.82	0.029
CCCN(CC1CC1)C(=O)CSc1ncnc2sc(C)c(C)c12	-6	37*	-0.71	-5.2*
CCn1c(CSCc2ccc(C)cc2)nnc1SCC(=O)N1CCN(c2ccccc2)CC1	15	15	1.9	-5.6*
Cc1cccc(Nc2ccccc2C(=O)OCC(=O)NCc2ccco2)c1C	2	17	-0.67	-0.77
Cc1ccc(CNC(=O)c2ccc(C#CC(C)(C)O)s2)cc1	7	8	1.6	-1.3
Nc1nc(SCC(=O)NC2CCCC2)[nH]c(=O)c1-c1ccccc1	-10	18	.	0.081
Cc1ccc(-n2c(CSc3nc(C)cc(C)n3)nnc2SCC(=O)N2CCCC2)cc1	4	11	1.1	-0.037
O=C1c2ccccc2S(=O)(=O)c2cc(C(=O)N3CCN(C(=O)c4ccccc4)CC3)ccc21	.	.	.	0.54
CC(=O)NCC12CC3CC(C1)CC(C(=O)O)(C3)C2	4	2	0.77	-0.15
Cc1ccccc1-n1c(=O)c2c(n3cnnc13)-c1ccccc1CC21CCCCC1	-2	19	-0.42	2.7
O=C(Cc1ccc(Cl)cc1)Nc1ccc(N2CCN(C(=O)c3ccco3)CC2)c(Cl)c1	-6	60*	0.16	-2.6
CCc1c(C)sc(NC(=O)Cn2nc(C(F)(F)F)c3c2CCCC3)c1C#N	-14	-1	0.67	-0.9
CCN(C(=O)C1CCN(S(=O)(=O)c2ccc3c(c2)oc(=O)n3C)CC1)c1cccc(C)c1	-19	12	.	-0.0015
SMILES	PostGolgi yeast	PostGolgi ctrl	PTK2B oligo ant	Cav3 T inh
CC(C)Oc1ccc(CNC(=O)CC(c2ccccc2)c2cc(Cl)ccc2O)cc1 (stereo not given)	1	24	-2.6	-3.5*
Cc1ccc(C(=O)CSC2=C(C#N)C(c3ccco3)CC(=O)N2)c(C)c1 (stereo not given)	8	15	-0.09	-1.7
Cc1ccc(NC(CNS(=O)(=O)c2ccc(Cl)cc2)c2ccccc2)cc1 (stereo not given)	-1	31*	-0.6	.
Cn1c(N)c(C(=O)COC(=O)C2(c3ccc(Cl)cc3)CCCC2)c(=O)n(C)c1=O	-1	6	-0.52	-0.38
COc1ccc2c(C)cc(SCC#N)nc2c1	10	5	1.4	-1
O=C(Nc1ccccc1N1CCCCC1)c1ccccc1F	-4	34*	1.6	-0.36
